# The campaign covered roughly 5,500 compounds. About 2,000 (36%) were called active. Inconclusive results (about 18%) are left out. The list shows a part of the results. Values without a mark were called inactive. No stated cut-off is given here; in the data, active means normalized growth mostly below about 0.91 (no sharp cut-off); inconclusive means no clear call, values can overlap the other calls; inactive means mostly above about 0.92.
# Test: chemical genetic growth profiling, strain panel (AID 1159580);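 further: tested at 20 µM; growth read once vehicle control cultures reached saturation at 30 °C; 1 = growth at the plate median or of vehicle wells; lower values mean less growth of the strain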
# Conditions: S. cerevisiae deletion strains, growth OD
# [1] = locus YAL040C, strain CLN3, active compounds read low
# [2] = locus YCL061C, strain MRC1 (second series), active compounds read low
# [3] = locus YDR363W, strain ESC2, active compounds read low
# [4] = locus YGR078C, strain PAC10, active compounds read low
# [5] = locus YMR263W, strain SAP30, active compounds read low
# [6] = locus YMR307W, strain GAS1, active compounds read low
# [7] = locus YNL175C, strain NOP13, active compounds read low
# [8] = locus YNL197C, strain WHI3, active compounds read low
# [9] = locus YOR083W, strain WHI5 (second series), active compounds read low
# [10] = locus YDR150W, strain NUM1, active compounds read low
smiles,measurement,setting,value
Oc1cc(O)cc(/C=C/c2ccc(O)c(O)c2)c1,normalized growth,[1],1.01
same,normalized growth,[2],0.992
same,normalized growth,[3],0.955
same,normalized growth,[4],0.691 (active)
same,normalized growth,[5],1.01
same,normalized growth,[6],0.979
same,normalized growth,[7],0.71 (active)
same,normalized growth,[8],1
same,normalized growth,"locus YNL322C, strain KRE1, active compounds read low",0.989
same,normalized growth,[9],0.993
O=c1cc(O)cc(/C=C/c2ccc(O)c(O)c2)o1,normalized growth,"locus YAL013W, strain DEP1, active compounds read low",0.981
same,normalized growth,[1],0.986
same,normalized growth,[2],0.988
same,normalized growth,[10],0.978
same,normalized growth,[3],0.995
same,normalized growth,"locus YER002W, strain NOP16, active compounds read low",0.999
same,normalized growth,[4],0.985
same,normalized growth,"locus YGR229C, strain SMI1, active compounds read low",0.966
same,normalized growth,"locus YJR075W, strain HOC1, active compounds read low",0.988
same,normalized growth,[5],1
same,normalized growth,[6],1.01
same,normalized growth,[7],0.988
same,normalized growth,[8],0.986
same,normalized growth,"locus YNL224C, strain SQS1, active compounds read low",1.02
same,normalized growth,[9],0.975
same,normalized growth,"locus YPL055C, strain LGE1, active compounds read low",0.978
COc1cc(O)cc(/C=C/c2ccccc2)c1,normalized growth,"locus YBR021W, strain FUR4, active compounds read low",0.833 (active)
same,normalized growth,"locus YBR229C, strain ROT2, active compounds read low",0.97
same,normalized growth,"locus YCL029C, strain bik1, active compounds read low",0.9 (active)
same,normalized growth,"locus YDL035C, strain GPR1, active compounds read low",0.665 (active)
same,normalized growth,"locus YDL074C, strain BRE1, active compounds read low",0.61 (active)
same,normalized growth,"locus YDL101C, strain DUN1, active compounds read low",0.835 (active)
same,normalized growth,"locus YDL134C, strain PPH21, active compounds read low",0.697 (active)
same,normalized growth,"locus YDL185W, strain tfp1, active compounds read low",0.881 (active)
same,normalized growth,"locus YDL192W, strain arf1, active compounds read low",0.692 (active)
same,normalized growth,"locus YDR101C, strain arx1, active compounds read low",0.858 (active)
same,normalized growth,[10],0.954
same,normalized growth,"locus YDR162C, strain NBP2, active compounds read low",0.618 (active)
same,normalized growth,"locus YDR318W, strain mcm21, active compounds read low",0.805 (active)
same,normalized growth,"locus YDR388W, active compounds read low",0.966
same,normalized growth,"locus YDR502C, strain sam2, active compounds read low",0.748 (active)
same,normalized growth,"locus YEL061C, strain CIN8, active compounds read low",0.856 (active)
same,normalized growth,"locus YER110C, active compounds read low",0.866 (active)
same,normalized growth,"locus YER155C, strain BEM2, active compounds read low",0.753 (active)
same,normalized growth,"locus YER167W, strain BCK2, active compounds read low",0.94
same,normalized growth,"locus YGL078C, strain dbp3, active compounds read low",0.765 (active)
same,normalized growth,"locus YGL086W, strain mad1, active compounds read low",0.803 (active)
same,normalized growth,"locus YGL248W, strain PDE1, active compounds read low",0.748 (active)
same,normalized growth,"locus YGR135W, strain pre9, active compounds read low",0.713 (active)
same,normalized growth,"locus YGR252W, strain gcn5, active compounds read low",0.519 (active)
same,normalized growth,"locus YHR030C, strain SLT2, active compounds read low",0.795 (active)
same,normalized growth,"locus YHR079C, strain IRE1 (second series), active compounds read low",0.89 (active)
same,normalized growth,"locus YHR094C, strain hxt1, active compounds read low",0.946
same,normalized growth,"locus YHR129C, strain ARP1, active compounds read low",0.768 (active)
same,normalized growth,"locus YHR200W, strain rpn10, active compounds read low",0.907 (active)
same,normalized growth,"locus YIL066C, strain RNR3, active compounds read low",0.859 (active)
same,normalized growth,"locus YIL073C, strain SPO22, active compounds read low",0.809
same,normalized growth,"locus YIL125W, strain kgd1, active compounds read low",0.94
same,normalized growth,"locus YIR030C, strain dcg1, active compounds read low",0.907 (active)
same,normalized growth,"locus YJL095W, strain BCK1, active compounds read low",0.46 (active)
same,normalized growth,"locus YJL134W, strain LCB3, active compounds read low",0.976
same,normalized growth,"locus YJL168C, strain set2, active compounds read low",0.954
same,normalized growth,"locus YJL187C, strain SWE1 (second series), active compounds read low",0.721 (active)
same,normalized growth,"locus YJR043C, strain POL32, active compounds read low",0.85 (active)
same,normalized growth,"locus YKL009W, strain mrt4, active compounds read low",0.742 (active)
same,normalized growth,"locus YKL068W, active compounds read low",0.954
same,normalized growth,"locus YKL085W, strain MDH1 (second series), active compounds read low",0.913 (active)
same,normalized growth,"locus YKL085W, strain MDH1, active compounds read low",0.913 (active)
same,normalized growth,"locus YKL190W, strain CNB1, active compounds read low",0.839 (active)
same,normalized growth,"locus YKR001C, strain vps1, active compounds read low",0.425 (active)
same,normalized growth,"locus YLR039C, strain RIC1, active compounds read low",0.507 (active)
same,normalized growth,"locus YLR058C, strain SHM2, active compounds read low",0.784 (active)
same,normalized growth,"locus YLR102C, strain apc9, active compounds read low",0.942
same,normalized growth,"locus YLR262C, strain YPT6, active compounds read low",0.381 (active)
same,normalized growth,"locus YLR268W, strain sec22, active compounds read low",0.909
same,normalized growth,"locus YLR330W, strain CHS5, active compounds read low",0.715 (active)
same,normalized growth,"locus YLR342W, strain FKS1 (second series), active compounds read low",0.601 (active)
same,normalized growth,"locus YLR371W, strain rom2, active compounds read low",0.949
same,normalized growth,"locus YLR418C, strain cdc73, active compounds read low",0.456 (active)
same,normalized growth,"locus YML016C, strain PPZ1, active compounds read low",0.924
same,normalized growth,"locus YML032C, strain rad52, active compounds read low",0.795 (active)
same,normalized growth,"locus YML124C, strain tub3, active compounds read low",0.914 (active)
same,normalized growth,"locus YMR078C, strain ctf18, active compounds read low",0.938
same,normalized growth,"locus YMR223W, strain ubp8, active compounds read low",0.805 (active)
same,normalized growth,[5],0.768 (active)
same,normalized growth,[6],0.59 (active)
same,normalized growth,"locus YNL067W, strain RPL9B, active compounds read low",0.721 (active)
same,normalized growth,"locus YNL233W, strain BNI4, active compounds read low",0.67 (active)
same,normalized growth,"locus YNL250W, strain rad50, active compounds read low",0.887 (active)
same,normalized growth,"locus YNL271C, strain bni1, active compounds read low",0.855 (active)
same,normalized growth,"locus YNL298W, strain CLA4, active compounds read low",0.802 (active)
same,normalized growth,"locus YNL307C, strain MCK1, active compounds read low",0.513 (active)
same,normalized growth,"locus YNR052C, strain pop2, active compounds read low",0.855 (active)
same,normalized growth,"locus YOL012C, strain htz1",1.06
same,normalized growth,"locus YOL147C, strain pex11, active compounds read low",0.824 (active)
same,normalized growth,"locus YOR061W, strain CKA2, active compounds read low",0.885 (active)
same,normalized growth,"locus YOR069W, strain VPS5, active compounds read low",0.807 (active)
same,normalized growth,"locus YOR136W, strain idh2, active compounds read low",0.899 (active)
same,normalized growth,"locus YOR144C, strain elg1, active compounds read low",0.918 (active)
same,normalized growth,"locus YOR184W, strain ser1, active compounds read low",0.666 (active)
same,normalized growth,"locus YOR316C, strain cot1, active compounds read low",0.949
same,normalized growth,"locus YPR119W, strain clb2, active compounds read low",0.924 (active)
same,normalized growth,"locus YPR141C, strain kar3, active compounds read low",0.95
same,normalized growth,"locus YPR163C, strain tif3, active compounds read low",0.682 (active)
same,normalized growth,"locus YPR167C, strain met16, active compounds read low",0.809 (active)
same,normalized growth,"strain wtn01, active compounds read low",0.789 (active)
